Measurements taken from PubChem BioAssay.
The list shows a part of the results. A number with no mark means an inactive call. Calls of active or inactive are those of the source.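 How the source made its calls, unless noted: active means mean inhibition above a set limit taken from the earlier primary screen (cut at about 13% in these data); inactive means the rest.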

What was measured:
[1] = growth loss of phage-infected E. coli expressing H. pylori AddAB, confirmation, AddAB inhibitor project, absorbance, E. coli V3065, T4 phage, triplicate (AID 488942); conditions: OD, at 11.9 µM, hits give high values, T4 phage with gene 2 nonsense mutations;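 further: higher means less bacterial growth since AddAB block lets phage replicate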
[2] = growth loss of RecBCD+ E. coli with mutant T4 phage, counter-screen for AddAB inhibitor project, absorbance, V66 E. coli (AID 488955;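 active means mean inhibition above the mean of solvent-only control wells plus 3 SD, cut at about 4% in these data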;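 further: optical density read after an 18 h incubation at 37 °C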); conditions: OD growth, at 11.9 µM, hits give high values
[3] = bacterial viability inhibition counter-screen, confirmation, counter-screen for AddAB inhibitor project, absorbance (AID 488956; in the data active means inhibition above about 25%); conditions: absorbance (AddAB counterscreen), at 11.9 µM, hits give high values
[4] = growth loss of phage-infected RecBCD+ E. coli, confirmation, RecBCD inhibitor project, absorbance, E. coli V66, T4 gene 2 phage (AID 651982;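 active means mean inhibition over triplicates exceeding the hit threshold derived in the original primary screen, cut at about 11% in these data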); conditions: E. coli V66 + T4 2- phage, growth OD; at 11.9 µM; hits give high values
[5] = E. coli viability inhibition, counter-screen for RecBCD inhibitor project, absorbance, high throughput (AID 651983; in the data active means inhibition above about 20%;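 further: E. coli strain V66 grown with compound alone and no phage infection; 0% = bacteria with DMSO vehicle only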); conditions: absorbance (OD) growth, at 11.9 µM, hits give high values
[6] = growth loss of phage-infected AddAB-carrying E. coli, confirmation, counter-screen for RecBCD inhibitor project, absorbance, E. coli V3065, T4 phage (AID 651984;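 active means mean inhibition above the solvent-only control wells' mean plus 3 SD, cut at about 22% in these data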;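 further: higher means less bacterial growth from phage killing when AddAB is blocked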); conditions: E. coli expressing H. pylori AddAB + T4 phage, OD growth; at 11.9 µM; hits give high values; gene 2 mutant T4, recBCD-deleted host
[7] = molecular target: Platelet-activating factor acetylhydrolase IB subunit alpha1 (Homo sapiens) (UniProt Q15102); assay: PAFAH1B3 enzyme inhibitors, confirmation, biochemical, fluorescence polarization, human (AID 493032;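 active means average inhibition over triplicate runs above the hit cutoff set in the earlier primary screen, cut at about 25% in these data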;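 further: 0% = enzyme with DMSO and 100% = wells lacking PAFAH1B3 protein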); conditions: recombinant PAFAH1B3, FP-Rh activity-based probe, at 3.39 µM, hits give high values
[8] = molecular target: Serine protease HTRA1 (Homo sapiens) (UniProt Q92743); assay: HTRA1 protease inhibitors, retest, confirmation, biochemical, fluorescence polarization (AID 540248;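 active means mean inhibition over three repeats above a set limit taken from the earlier primary screen, cut at about 37% in these data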;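 further: 0% = HTRA1 with DMSO and 100% = wells lacking HTRA1; inhibitors block probe binding so polarization drops and inhibition rises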); conditions: recombinant HTRA1, FP-rhodamine activity-based probe, at 5.96 µM, hits give high values

Chain of Platelet-activating factor acetylhydrolase IB subunit alpha1 (Homo sapiens) (Q15102 whole entry, looked up): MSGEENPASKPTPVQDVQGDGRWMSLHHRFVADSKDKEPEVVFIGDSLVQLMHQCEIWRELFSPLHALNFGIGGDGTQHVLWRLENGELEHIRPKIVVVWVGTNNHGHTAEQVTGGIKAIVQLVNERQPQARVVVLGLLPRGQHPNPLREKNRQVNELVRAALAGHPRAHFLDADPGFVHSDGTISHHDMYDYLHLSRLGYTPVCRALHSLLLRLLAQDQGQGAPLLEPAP

In the case of `CC(=O)N(O)CCCCCNC(=O)CCC(=O)N(O)CCCCCNC(=O)CCC(=O)N(O)CCCCCNC(=O)CCC(=O)O`, the inhibition [1] is reported as 13.8% (active), the inhibition [2] is reported as 14.4% (active) and the inhibition [3] is reported as 2.8%. The inhibition [4] was 7.53%, the inhibition [5] was 11.4% and the inhibition [6] was 12.5%.
`O=[N+]([O-])c1ccc(N=Cc2c(O)ccc3ccccc23)cc1` gave an inhibition [1] of -0.99%, an inhibition [2] of -2.02% and an inhibition [3] of -4.22%.
`Cc1cccc(N=C2NC(=O)/C(=C/c3cn(C)c4ccccc34)S2)c1` gave an inhibition [7] of 17.3%.
For `CCN(CC)c1ccc(/C=N/Nc2nc(C)cc(C)n2)c(O)c1`, the inhibition [8] was 61.8% (active).
With `CC(=O)c1c(C)n([O-])c2ccccc2[n+]1=O` the inhibition [1] was 100% (active), the inhibition [2] was 26.2% (active) and the inhibition [3] was 89.7% (active). For the same molecule, the inhibition [4] was 16.9% (active), the inhibition [5] was 21.4% (active) and the inhibition [6] was 87.7% (active).
For `CC1=C(C(=O)OCc2ccccc2)C(c2ccco2)n2ncnc2N1` (stereo not drawn), the inhibition [1] was 0.55%, the inhibition [2] was 0.26% and the inhibition [3] was -3.83%.
For `O=C1c2ccccc2C(=O)c2c1cccc2N1CCN(Cc2ccccc2)CC1`, the inhibition [8] was 60.1% (active).
With `CN1CCN(c2cc3c(cc2F)c(=O)c(C(=O)O)cn3CCF)CC1` the inhibition [1] was 103% (active), the inhibition [2] was 102% (active) and the inhibition [3] was 103% (active). The inhibition [4] was 103% (active), the inhibition [5] was 103% (active) and the inhibition [6] was 102% (active).
With `COc1c(N2CCN(C(=S)Nc3ccccc3F)C(C)C2)c(F)cc2c(=O)c(C(=O)O)cn(C3CC3)c12` (stereo not drawn) the inhibition [1] was 102% (active), the inhibition [2] was 100% (active) and the inhibition [3] was 101% (active). The inhibition [4] was 102% (active), the inhibition [5] was 103% (active) and the inhibition [6] was 101% (active).
